Most compounds without a hit are left out; they make up all but 15% or so of the library.
DT40 TDP1 CPT = growth inhibition of DT40 Tdp1-/-;hTDP1 cells with camptothecin (screen for TDP1 inhibitors); Potency, µM (doses to about 46.2 µM), without a hit: top-dose activity change, negative = growth inhibition, hits mostly inhibitors; chicken DT40 Tdp1-/-;hTDP1 cells + 20 nM CPT, ATP luminescence, 48 h; 420,000 tested, 12% active; AID 686979; also: nearly all actives have a fitted effect of over 55% in size
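Chicken DT40 Tdp1-/- cells complemented with human TDP1, 400 cells/well, exposed to compounds plus 20 nM camptothecin for at least 48 h at 37 C; viability read as ATP content by CellTiter-Glo luminescence.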
ALOX12 inh = inhibitors of human 12S-lipoxygenase ALOX12. P18054. purified 12hLO, xylenol orange hydroperoxide absorbance. Potency, µM (highest dose often 108 µM), for inactives: at the highest dose activity change, negative = inhibition, most hits filed as inhibitors. 580,000 tested, 1.1% active
Target sequence (P18054 whole entry, looked up): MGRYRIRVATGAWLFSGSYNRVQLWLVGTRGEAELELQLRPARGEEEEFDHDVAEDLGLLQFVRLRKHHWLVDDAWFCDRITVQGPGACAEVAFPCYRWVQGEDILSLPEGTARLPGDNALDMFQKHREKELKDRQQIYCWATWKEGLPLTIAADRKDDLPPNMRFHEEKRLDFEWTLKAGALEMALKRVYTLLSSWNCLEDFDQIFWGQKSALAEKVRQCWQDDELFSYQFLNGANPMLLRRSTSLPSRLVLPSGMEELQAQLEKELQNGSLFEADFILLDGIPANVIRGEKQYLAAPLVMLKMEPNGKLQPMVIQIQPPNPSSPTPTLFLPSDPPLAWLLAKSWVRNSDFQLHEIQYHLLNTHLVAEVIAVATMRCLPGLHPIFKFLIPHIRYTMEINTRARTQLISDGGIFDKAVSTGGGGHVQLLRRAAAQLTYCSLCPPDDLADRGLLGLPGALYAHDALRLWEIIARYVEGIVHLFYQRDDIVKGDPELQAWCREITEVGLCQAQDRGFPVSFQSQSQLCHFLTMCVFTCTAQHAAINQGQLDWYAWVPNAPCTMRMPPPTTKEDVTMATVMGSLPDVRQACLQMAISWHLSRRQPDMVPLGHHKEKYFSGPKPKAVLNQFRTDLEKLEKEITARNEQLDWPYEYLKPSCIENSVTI
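Purified human 12hLO (150 nM final) in 25 mM Hepes, 0.01% Triton X-100, pH 7.0 was preincubated 15 min at room temperature with compound. Then 40 uM arachidonic acid was added, 30 min. Hydroperoxide was read by Fe-XO absorbance ratio 573/405 nm.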
TDP1 cell noCPT = qHTS for Inhibitors of human tyrosyl-DNA phosphodiesterase 1 (TDP1): qHTS in cells in absence of CPT. DT40 Tdp1-/- hTDP1 cells, no CPT, ATP luminescence, 48 h. Potency, µM (titrated, usually from 46.2 µM), inactives show at the top dose activity change, negative = growth inhibition, hits mostly inhibitors. 420,000 tested, 15% active. AID 686978, 2013; also: nearly all actives have a fitted effect of over 55% in size
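A cellular qHTS used chicken DT40 cells lacking endogenous Tdp1 but carrying stably transfected human TDP1. Compounds were applied without camptothecin, and cell growth kinetics were judged by ATP-dependent luminescence after ≥48 hr.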
RORgamma inh = blocks mouse ROR gamma transcriptional activity | 310,000 tested, 5.4% active | Potency, µM (titrated, usually from 53.6 µM), for the others: at the highest dose activity change, negative = inhibition, usual class: inhibitors | AID 2551 | P51450 | Drosophila S2 Gal4-RORgamma UAS-luciferase reporter, 20 h; also: nearly all actives have a fitted effect of over 60% in size
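Drosophila Schneider cells stably carrying a metallothionein-driven Gal4 DBD–ROR gamma fusion and a UAS-Photinus luciferase reporter were exposed to compound for 1 hr, then induced with copper sulfate (700 uM final) for 20 hr at ambient temperature before luminescence reading.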
ELG1 repair inh = blocks ELG1-dependent DNA repair in HEK293T cells; HEK293T ELG1-luciferase reporter, luminescence, 16 h; DNA damage induced by 5-fluorouridine; Potency, µM (titrated, usually from 46.1 µM), inactives show at the highest dose activity change, negative = inhibition, hits mostly inhibitors; 330,000 tested, 2.3% active; also: nearly all actives have a fitted effect of over 55% in size
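Reporter activity after DNA damage by 5-fluorouridine is monitored. Compound-treated cells incubate 16 hr at 37 °C, then ONE-Glo is added for 30 min before luminescence reading.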
VP16 counter = Gal4-VP16 reporter inhibition counter-screen. Drosophila S2 Gal4-VP16 UAS-luciferase, luminescence, 20 h. Potency, µM (top dose mostly 53.6 µM), for inactives: at the top dose activity, negative = inhibition, usual class: inhibitors. 310,000 tested, 3.5% active;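 also: Gal4-VP16 expression switched on by copper sulfate through the metallothionein promoter; nearly all actives have a fitted effect of over 50% in size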
Starred values were filed as active, the others as inactive; ? = inconclusive; / = no result shown; [ ] = dose if it differs, or a comment. Calls follow the shape of the dose curve; as a rule, active = well fitted curve in the direction sought with a large enough effect; inconclusive = small, poorly fitted or top-dose-only effect, or another doubt; inactive = no such curve, though single readings can be large; an effect the other way counts as inactive or inconclusive. % is scaled to controls: 0 for no effect and ±100 for the full control effect; potency is read from the fitted curve at half-maximal effect.

SMILES	DT40 TDP1 CPT	ALOX12 inh	TDP1 cell noCPT	RORgamma inh	ELG1 repair inh	VP16 counter
Cc1cccc(N2CCN(C(=O)c3cc4ccc5cccnc5c4[nH]3)CC2)c1C	23µM*	-19%	?	/	/	/
COCCCNC(=O)c1ccc(-c2nc3ccccc3nc2-c2ccccc2)cc1	?	274%	23µM*	/	/	/
COc1cc(/C=N/NC(=O)CCN2CCN(C(c3ccccc3)c3ccccc3)CC2)ccc1O	13µM*	?	12µM*	43%	-27%	-4%
Cc1ccccc1C1CCCN1CC(=O)N(CCC#N)c1ccccc1F (stereo not drawn)	/	10%	/	/	/	/
CC(C)Cn1c(=O)c2ccccc2n2c(CCC(=O)N3CCN(c4ccccc4F)CC3)nnc12	23µM*	-24%	23µM*	/	/	/
CCNC(=O)CN(CC)S(=O)(=O)c1cccc2cc(C)cnc12	/	10%	/	/	/	/
CC(=O)N1CC2(Cc3ccccc31)CN(C(=O)c1ccc(Cl)nc1)C2	/	38%	/	/	/	/
CCOc1ccc(CN(C)C(C)C(=O)Nc2ccc([N+](=O)[O-])cc2Cl)cc1OC (stereo not drawn)	16µM*	-11%	?	28%	15µM*	-12%
O=C(NC1CCCC1)c1cc(-c2ccc(Cl)cc2)nc2ccccc12	/	-8%	/	/	/	/
CN(CC1CCOC1)S(=O)(=O)c1ccc(F)cc1F (stereo not drawn)	/	39%	/	/	/	/
CC(C)Cn1c2nc3ccccc3nc2c2c(=O)n(CCN3CCOCC3)cnc21	?	-4%	?	-3%	?	0%
CC(C)=CCN1CCC(n2nccc2NC(=O)c2ccccc2Cl)CC1	-26%	2%	21µM*	-1%	18%	-9%
COc1ccccc1N1CCN(c2nc(CNC(=O)C3CCOC(C)(C)C3)nc3ccccc23)CC1 (stereo not drawn)	?	-1%	16µM*	/	/	/
CNC(=O)CNC(=O)c1cc(-c2ccc(C)cc2)nc2ccccc12	/	-29%	/	/	/	/
CCc1ccc(S(=O)(=O)Nc2ccc(-c3ccc(N4CCCCCC4)nn3)cc2)cc1	-11%	-14%	-7%	/	/	/
COc1ccc(C(=O)Nc2nc3ccccc3[nH]2)cc1OC	-21%	?	-23%	11µM*	?	10µM*
COC(C(=O)N1CC(=O)N(Cc2cccnc2)CC(OCc2ccccc2)C1)c1ccccc1 (stereo not drawn)	/	20%	/	/	/	/
Cc1ccc2onc(CC(=O)N3CCN(c4ccccc4F)CC3)c2c1	?	-23%	-30%	/	/	/
CCn1c(CNC(=O)COc2ccc(C(C)C)cc2)nnc1SCC(=O)NC1CCCCC1C (stereo not drawn)	?	-23%	?	?	16µM*	3%
Clc1ccc(/C=C/c2ccc3ccccc3n2)c(Cl)c1	-6%	/	?	/	/	/
CCN1C/C(=C/c2ccc(N3CCOCC3)cc2)C(=O)/C(=C/c2ccc(N3CCOCC3)cc2)C1	?	-22%	?	?	?	?
CCOc1cc(OCC)cc(C(=O)N2CCC[C@H]2C(=O)N2CCC[C@H]2C(=O)N(C)Cc2ccccc2)c1	6%	?	0.16µM*	/	/	/
CCCN(CC1CC1)c1nc(C)nc(Nc2c(Cl)cc(Cl)cc2Cl)c1Cl	?	?	?	3.5µM*	/	-4%
CCCCOc1ccc(S(=O)(=O)Nc2ccc(-c3ccc(N4CCCCC4)nn3)cc2)cc1	15µM*	-16%	21µM*	/	/	/
CCOC(=O)N1CCN(Cc2nc3cc(NC(=O)c4cccc(C)c4)ccc3n2C(C)C)CC1	0.92µM*	82%	0.73µM*	/	/	/
CC(C)COc1ccc(C(=O)N/N=C/c2ccoc2)cc1	15%	453%	1%	18µM*	?	14µM*

From PubChem
